{
  "source": "ChEMBL document CHEMBL1201862",
  "about": "“PubChem BioAssay data set” (2004)",
  "note": "Screen size: about 400,000 compounds; about 2,100 (0.53%) were called active. About 14% were inconclusive and are not listed. No rule for the calls is given here. This excerpt belongs to a sample that is enriched for actives.",
  "data": [
    {"biological_target": "Ataxin-2 (Homo sapiens) (UniProt Q99700)", "sequence (Q99700 whole entry)": "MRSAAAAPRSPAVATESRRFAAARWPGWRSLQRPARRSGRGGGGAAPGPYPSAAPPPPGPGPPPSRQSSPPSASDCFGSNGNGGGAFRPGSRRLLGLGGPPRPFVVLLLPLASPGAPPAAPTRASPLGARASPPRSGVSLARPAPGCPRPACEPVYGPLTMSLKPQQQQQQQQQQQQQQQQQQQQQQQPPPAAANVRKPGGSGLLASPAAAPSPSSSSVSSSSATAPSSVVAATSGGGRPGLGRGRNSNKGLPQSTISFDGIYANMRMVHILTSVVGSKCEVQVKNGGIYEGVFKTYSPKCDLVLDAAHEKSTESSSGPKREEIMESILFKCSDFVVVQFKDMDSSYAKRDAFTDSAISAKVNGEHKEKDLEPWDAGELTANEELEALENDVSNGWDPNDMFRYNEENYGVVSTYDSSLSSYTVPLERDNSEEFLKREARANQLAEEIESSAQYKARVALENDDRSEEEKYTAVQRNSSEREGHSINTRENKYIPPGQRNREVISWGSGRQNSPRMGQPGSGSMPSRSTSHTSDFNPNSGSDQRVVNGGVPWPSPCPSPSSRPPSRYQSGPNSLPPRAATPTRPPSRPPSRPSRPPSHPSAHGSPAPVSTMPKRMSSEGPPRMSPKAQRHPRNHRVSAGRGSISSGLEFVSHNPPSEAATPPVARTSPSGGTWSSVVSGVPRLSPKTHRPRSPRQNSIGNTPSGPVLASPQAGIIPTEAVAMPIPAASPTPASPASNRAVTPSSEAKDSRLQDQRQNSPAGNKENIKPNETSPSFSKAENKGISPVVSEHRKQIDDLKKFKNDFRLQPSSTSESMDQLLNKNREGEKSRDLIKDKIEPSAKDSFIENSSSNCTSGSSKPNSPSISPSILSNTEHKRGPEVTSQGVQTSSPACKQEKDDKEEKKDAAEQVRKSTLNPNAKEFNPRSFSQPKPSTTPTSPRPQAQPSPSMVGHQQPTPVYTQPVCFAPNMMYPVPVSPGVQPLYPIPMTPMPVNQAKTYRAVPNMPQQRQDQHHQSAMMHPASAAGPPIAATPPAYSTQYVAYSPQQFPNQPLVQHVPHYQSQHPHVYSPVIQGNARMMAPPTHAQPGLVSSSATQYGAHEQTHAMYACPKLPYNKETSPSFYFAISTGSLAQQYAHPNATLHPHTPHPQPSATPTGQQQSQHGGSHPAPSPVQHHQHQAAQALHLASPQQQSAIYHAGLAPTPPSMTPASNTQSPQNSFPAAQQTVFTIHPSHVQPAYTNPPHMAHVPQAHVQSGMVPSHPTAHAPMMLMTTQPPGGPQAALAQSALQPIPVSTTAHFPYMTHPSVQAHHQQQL", "test": "qHTS for Inhibitors of ATXN expression.", "format": "functional", "values": [
      {"smiles": "Nc1nc(O)nc(O)c1N=Cc1ccccc1", "Potency": "inactive"},
      {"smiles": "COc1ccc(C(=O)N2CCNC(=O)C2CC(=O)Nc2ccc(C)cc2)cc1", "note": "(stereo not drawn)", "Potency": "inactive"},
      {"smiles": "COc1ccccc1Cc1c(-c2cccc(Cl)c2)nc2ccc(C)cn12", "Potency": "22.4 µM (active)"},
      {"smiles": "COc1ccc(OC)c(NC(=O)C(C)Oc2ccc(Br)cc2)c1", "note": "(stereo not drawn)", "Potency": "inactive"},
      {"smiles": "CC(=O)N1CCC(c2c[nH]c3ccccc23)CC1", "Potency": "inactive"},
      {"smiles": "CCCCc1c(-c2ccccc2Br)ncn1CCc1ccccc1OC", "Potency": "28.2 µM (active)"},
      {"smiles": "CCCCn1c(=O)nc2n(-c3ccccc3)c3ccccc3cc-2c1=O", "Potency": "inactive"},
      {"smiles": "Cc1cccc(OCC(O)Cn2ccnc2C)c1", "note": "(stereo not drawn)", "Potency": "inactive"},
      {"smiles": "COc1ccc(C(=O)c2sc(Nc3ccccc3)nc2C)cc1", "Potency": "inactive"},
      {"smiles": "O=C(NCCOC(=O)c1ccccc1)c1ccccc1", "Potency": "inactive"},
      {"smiles": "Cc1csc(NC(=O)c2sc3nc(-c4cccs4)ccc3c2N)n1", "Potency": "inactive"},
      {"smiles": "CCOC(=O)C1(CC2CCCCO2)CCN(S(=O)(=O)c2ccccc2)CC1", "note": "(stereo not drawn)", "Potency": "inactive"},
      {"smiles": "c1ccc(N=NC2=NN(c3ccccc3)CS2)cc1", "Potency": "7.08 µM (active)"},
      {"smiles": "O=C1OC(c2ccc3ccccc3c2O)(c2ccc3ccccc3c2O)c2ccccc21", "Potency": "17.8 µM (active)"},
      {"smiles": "O=c1c2ccccc2sn1-c1ccccc1", "Potency": "28.2 µM (active)"},
      {"smiles": "CCOc1ccc(OCCOc2ccc(/C=C/C(=O)O)cc2OCC)cc1", "Potency": "inactive"},
      {"smiles": "CCN(CC)C(=O)COc1ccc(/C=C(\\C#N)S(=O)(=O)c2ccccc2)cc1OC", "Potency": "inactive"},
      {"smiles": "Cc1nc(N2N=C(c3ccc(Cl)cc3)CC2c2ccco2)sc1C(=O)N(C)C", "note": "(stereo not drawn)", "Potency": "inactive"},
      {"smiles": "CN1C2=CC=CC=CC2=[N+](C)C12C=CC(=[N+]([O-])[O-])C=C2[N+](=O)[O-]", "note": "(stereo not drawn)", "Potency": "20 µM (active)"},
      {"smiles": "Fc1cccc(/C=N/Nc2cc(N3CCOCC3)ncn2)c1", "Potency": "inactive"},
      {"smiles": "Cc1cc(NC(=S)NC(=O)c2ccccc2)ccc1-c1cc2ccccc2oc1=O", "Potency": "17.8 µM (active)"},
      {"smiles": "Cc1cc(C)c2cc3c(N)c(C(=O)N4CCc5ccccc5C4)sc3nc2c1", "Potency": "inactive"},
      {"smiles": "Cc1ccc(C(=O)COC(=O)c2cccc(NC(=O)c3ccc(Cl)cc3Cl)c2)cc1", "Potency": "35.5 µM (active)"},
      {"smiles": "COC(CNC(=O)c1ccc2c3c(onc13)-c1ccccc1C2=O)OC", "Potency": "22.4 µM (active)"},
      {"smiles": "CC1CCN(c2ccc3c(c2)S(=O)(=O)c2cccc(C(=O)NCc4cccc(F)c4)c2C3=O)CC1", "Potency": "inactive"},
      {"smiles": "COc1cc(C(=O)OCC(=O)Nc2ccc(S(=O)(=O)NC3=NCCCCC3)cc2)cc(OC)c1OC", "Potency": "inactive"},
      {"smiles": "Cc1ccccc1CS(=O)(=O)c1ncc(Cl)c(C(=O)Nc2ccc(F)cc2)n1", "Potency": "10 µM (active)"},
      {"smiles": "CCCCNC(=O)COC(=O)c1c2c(nc3ccccc13)/C(=C/c1cccs1)CC2", "Potency": "inactive"},
      {"smiles": "FC(F)(F)c1cc(-c2cccs2)nc2ncnn12", "Potency": "inactive"},
      {"smiles": "COc1ccc(C2C(C(=O)c3ccco3)=C(O)C(=O)N2c2nnc(C)s2)cc1", "note": "(stereo not drawn)", "Potency": "inactive"},
      {"smiles": "Cc1ccc(S(=O)(=O)NC(C)C(=O)OCC(=O)Nc2sccc2C(N)=O)cc1", "note": "(stereo not drawn)", "Potency": "inactive"},
      {"smiles": "CCCn1c(SCc2nc(-c3ccccc3C)no2)nnc1-c1ccc(Cl)cc1", "Potency": "39.8 µM (active)"},
      {"smiles": "CCOC(=O)c1c(CSc2ccccc2)n(C)c2cc(Br)c(OCC(O)CNC(CO)(CO)CO)cc12", "note": "(stereo not drawn)", "Potency": "25.1 µM (active)"},
      {"smiles": "CC1(C)CCCN(C(=O)c2ccc3c(c2NCCO)C(=O)c2ccccc2C3=O)C1", "Potency": "20 µM (active)"},
      {"smiles": "CC1=NNC(=O)/C1=C\\c1cn(-c2ccccc2)nc1-c1ccc(F)cc1", "Potency": "8.91 µM (active)"},
      {"smiles": "CCCCCCCCN1C(=O)[C@H](CC(=O)NCc2cccs2)C[C@@]2(C(=O)OCC)CCCC=C12", "Potency": "39.8 µM (active)"},
      {"smiles": "O=C(CCl)N1c2ccccc2Sc2c1ccc1ccccc21", "Potency": "26.7 µM (active)"},
      {"smiles": "O=C(c1ccccc1Cl)N1N=C(c2cccs2)CC1c1cccc(O)c1", "note": "(stereo not drawn)", "Potency": "inactive"},
      {"smiles": "Cc1occc1C(=O)N1CCC2(CCCN(Cc3ccc(F)c(F)c3)C2)C1", "note": "(stereo not drawn)", "Potency": "inactive"},
      {"smiles": "CC1(C)C=Cc2c(c3c(c4c(=O)c(-c5ccc(O)cc5)coc24)OC(C)(C)CC3)O1", "Potency": "35.5 µM (active)"},
      {"smiles": "O/C(=C\\c1nc2ccccc2nc1O)c1cccs1", "Potency": "inactive"},
      {"smiles": "CC(=O)Nc1ccc(S(=O)(=O)N2CCN(C(=O)C3COc4ccccc4O3)CC2)cc1", "note": "(stereo not drawn)", "Potency": "inactive"},
      {"smiles": "CCOC(=O)/C(C#N)=C(C)/C=C1\\Sc2ccccc2N1CC", "Potency": "inactive"},
      {"smiles": "Cc1c(C(=O)Cc2ccccc2)n(C)c2ccccc12", "Potency": "inactive"},
      {"smiles": "CCCCc1ccc(-c2csc(/C(C#N)=C\\c3ccco3)n2)cc1", "Potency": "inactive"},
      {"smiles": "N#CCCN(Cc1ccccc1)C(C(=O)NC1CCCCC1)c1cc2ccccc2o1", "note": "(stereo not drawn)", "Potency": "39.8 µM (active)"},
      {"smiles": "COc1ccc(N2C(=O)CC(N3CCN(c4ccccc4)CC3)C2=O)cc1", "note": "(stereo not drawn)", "Potency": "inactive"},
      {"smiles": "Cc1sc2ncn(CC(=O)NCC3COc4ccccc4O3)c(=O)c2c1S(=O)(=O)N1CCCCC1", "note": "(stereo not drawn)", "Potency": "inactive"},
      {"smiles": "Clc1ccc(/C=C\\c2[nH]ccc3c4ccccc4nc2-3)cc1", "Potency": "inactive"},
      {"smiles": "CN(C)C(CN=C(S)Nc1cccc(Cl)c1)c1cccnc1", "note": "(stereo not drawn)", "Potency": "inactive"},
      {"smiles": "COc1ccc(Cn2c(SCC#N)nc3ccc(N4CCOCC4)cc3c2=O)cc1", "Potency": "inactive"},
      {"smiles": "COc1ccccc1CNC(=O)Nc1nc(C(N)CCc2ccccc2)cs1", "note": "(stereo not drawn)", "Potency": "39.8 µM (active)"},
      {"smiles": "COc1ccc(-c2onc3ccc(C(C)=O)cc23)cc1", "Potency": "inactive"}
    ]}
  ]
}
